# Laboratory results as given in article PMC11062922 (Nature Chemical Biology, 2023).
# Where two headings read alike, the source gives them in different places.
# Key:
# Design in all cases: species or system human, MV4-11 + K-562 + COLO205 + SK-N-BE2 + OVCAR-8
# GSK3A = conditions: read-out: apparent Kd, n = 1
# GSK3B = conditions: read-out: apparent Kd, n = 1
# PIK3CD = conditions: read-out: apparent Kd; compound concentrations:100 nM and 1000 nM (sheet 'Samples'); n = 1
# TAOK3 = conditions: read-out: apparent Kd; compound concentrations:100 nM and 1000 nM (sheet 'Samples'); n = 1
# PRKCA = conditions: read-out: apparent Kd; compound concentrations:100 nM and 1000 nM (sheet 'Samples'); n = 1
# PRKCB = conditions: read-out: apparent Kd; compound concentrations: 100 nM and 1000 nM (sheet 'Samples'), CATDS: 0.217434450418582; n = 1
# PRKCD = conditions: read-out: apparent Kd, n = 1
# RPS6KA6 = conditions: read-out: apparent Kd; compound concentrations:100 nM and 1000 nM (sheet 'Samples'); n = 1
# RPS6KB1 = conditions: read-out: apparent Kd; compound concentrations:100 nM and 1000 nM (sheet 'Samples'); n = 1
# SLK = conditions: read-out: apparent Kd, n = 1
# IARS = conditions: read-out: apparent Kd; compound concentrations: 100 nM and 1000 nM (sheet 'Samples'), CATDS: 1; n = 1
# ICK = conditions: read-out: apparent Kd; compound concentrations: 100 nM and 1000 nM (sheet 'Samples'), CATDS: 0.173475626531951; n = 1
# PRKCQ = conditions: read-out: apparent Kd; compound concentrations: 100 nM and 1000 nM (sheet 'Samples'), CATDS: 0.15135413462946001; n = 1
# HSP90B1 = conditions: read-out: apparent Kd; compound concentrations: 100 nM and 1000 nM (sheet 'Samples'), CATDS: 0.28143783483282298; n = 1
# PIK3C3 = conditions: read-out: apparent Kd; compound concentrations: 100 nM and 1000 nM (sheet 'Samples'), CATDS: 0.26990158235455203; n = 1
# PIK3CB = conditions: read-out: apparent Kd; compound concentrations: 100 nM and 1000 nM (sheet 'Samples'), CATDS: 0.57413084763850397; n = 1
# MAPK10 = conditions: read-out: apparent Kd, compound concentrations: 100 nM and 1000 nM (sheet 'Samples'), n = 1
# MAPK14 = conditions: read-out: apparent Kd, compound concentrations: 100 nM and 1000 nM (sheet 'Samples'), n = 1
# MAP2K1 = conditions: read-out: apparent Kd; compound concentrations: 100 nM and 1000 nM (sheet 'Samples'), CATDS: 0.27931983910668101; n = 1
# MAPK11 = conditions: read-out: apparent Kd; compound concentrations: 100 nM and 1000 nM (sheet 'Samples'), CATDS: 0.33231746948784902; n = 1
# RET = conditions: read-out: apparent Kd; compound concentrations: 100 nM and 1000 nM (sheet 'Samples'), CATDS: 0.41481657466373201; n = 1
# MAP3K1 = conditions: read-out: apparent Kd; compound concentrations: 100 nM and 1000 nM (sheet 'Samples'), CATDS: 0.14122884829610699; n = 1
# MAP4K5 = conditions: read-out: apparent Kd; compound concentrations: 100 nM and 1000 nM (sheet 'Samples'), CATDS: 0.32149724662749601; n = 1
# PLK1 = conditions: read-out: apparent Kd; compound concentrations: 100 nM and 1000 nM (sheet 'Samples'), CATDS: 0.55429480894525696; n = 1
# STK10 = conditions: read-out: apparent Kd; compound concentrations: 100 nM and 1000 nM (sheet 'Samples'), CATDS: 0.168955384509856; n = 1
# MAPK9 = conditions: read-out: apparent Kd; compound concentrations: 100 nM and 1000 nM (sheet 'Samples'), CATDS: 0.21193161628333601; n = 1
# MAPKAPK2 = conditions: read-out: apparent Kd; compound concentrations: 100 nM and 1000 nM (sheet 'Samples'), CATDS: 0.161840015907707; n = 1
# NLK = conditions: read-out: apparent Kd; compound concentrations: 100 nM and 1000 nM (sheet 'Samples'), CATDS: 0.13689405577896799; n = 1
# NQO1 = conditions: read-out: apparent Kd; compound concentrations: 100 nM and 1000 nM (sheet 'Samples'), CATDS: 0.141428074132052; n = 1
# [1] = compound concentrations:100 nM and 1000 nM (sheet 'Samples')
smiles,measurement,setting,value
COc1cccc(C2=C(Nc3cc(Cl)c(O)c(Cl)c3)C(=O)NC2=O)c1 [SB-390767],potency estimated from few doses,GSK3A; [1],0.528 µM
same,potency estimated from few doses,GSK3B; [1],1.09 µM
same,potency estimated from few doses,PIK3CD,0.191 µM
same,potency estimated from few doses,TAOK3,1.11 µM
Cn1cc(C2=C(c3cccc(OCC(O)CO)c3)C(=O)NC2=O)c2ccccc21 (stereo not drawn) [RO5198354-000],potency estimated from few doses,"GSK3A; compound concentrations: 100 nM and 1000 nM (sheet 'Samples'), CATDS: 0.57799072500507098",0.37 µM
same,potency estimated from few doses,"GSK3B; compound concentrations: 100 nM and 1000 nM (sheet 'Samples'), CATDS: 0.44055416886874998",0.644 µM
COc1cccc(C2=C(Nc3ccc(Cl)c(C(=O)O)c3)C(=O)NC2=O)c1 [SB-390769],potency estimated from few doses,GSK3A; [1],0.323 µM
same,potency estimated from few doses,GSK3B; [1],0.644 µM
Cn1cc(C2=C(c3c4n(c5ccccc35)CCC(CN)CC4)C(=O)NC2=O)c2ccccc21 (stereo not drawn) [RO0319371-000],potency estimated from few doses,GSK3A; [1],0.608 µM
same,potency estimated from few doses,GSK3B; [1],0.504 µM
same,potency estimated from few doses,PRKCA,0.0222 µM
same,potency estimated from few doses,PRKCB,0.0523 µM
same,potency estimated from few doses,PRKCD; [1],0.0316 µM
same,potency estimated from few doses,RPS6KA6,0.342 µM
same,potency estimated from few doses,RPS6KB1,0.306 µM
same,potency estimated from few doses,SLK; [1],2.12 µM
Cc1ccc(-c2nc(Nc3ccncc3)c3ccccc3n2)s1 [GSK189015A],potency estimated from few doses,IARS,1.44 µM
Cn1cc(C2=C(c3cn(CCO)c4ccccc34)C(=O)NC2=O)c2ccccc21 [RO0318036-000],potency estimated from few doses,"GSK3A; compound concentrations: 100 nM and 1000 nM (sheet 'Samples'), CATDS: 0.34431860248680501",0.263 µM
same,potency estimated from few doses,"GSK3B; compound concentrations: 100 nM and 1000 nM (sheet 'Samples'), CATDS: 0.35306232464093901",0.252 µM
same,potency estimated from few doses,ICK,1.12 µM
same,potency estimated from few doses,"PRKCD; compound concentrations: 100 nM and 1000 nM (sheet 'Samples'), CATDS: 0.14509929843566999",1.97 µM
same,potency estimated from few doses,PRKCQ,1.7 µM
O=C(Nc1n[nH]c2cc(-c3ccco3)ccc12)C1CC1 [SB-737447],potency estimated from few doses,GSK3A; [1],0.498 µM
same,potency estimated from few doses,GSK3B; [1],0.645 µM
O=c1cc(N2CCOCC2)nc2n(Cc3cccc(Cl)c3Cl)c3ccccc3n12 [GSK2299009A],potency estimated from few doses,HSP90B1,1.04 µM
same,potency estimated from few doses,PIK3C3,1.17 µM
same,potency estimated from few doses,PIK3CB,0.251 µM
Nc1n[nH]c2nnc(-c3ccccc3)c(-c3ccccc3)c12 [GW554060X],potency estimated from few doses,GSK3A; [1],0.424 µM
same,potency estimated from few doses,GSK3B; [1],0.833 µM
Fc1ccc(Nc2nccc(-c3c(-c4ccc(Cl)cc4)nn4ncccc34)n2)cc1F [GW829058X],potency estimated from few doses,MAPK10; CATDS: 0.57984182911323701,0.726 µM
same,potency estimated from few doses,MAPK14; CATDS: 0.43948476052302998,1.28 µM
COc1cc2c(Nc3cccc(NC(=O)c4ccccc4)c3)ncnc2cc1OCCCN1CCOCC1 [GSK223810A],potency estimated from few doses,MAP2K1,2.31 µM
same,potency estimated from few doses,MAPK11,1.55 µM
same,potency estimated from few doses,RET,1.03 µM
COc1cc2ncn(-c3cc(OCc4ccccc4Cl)c(C(N)=O)s3)c2cc1OC [GW852849X],potency estimated from few doses,MAP3K1,1.95 µM
same,potency estimated from few doses,MAP4K5,0.184 µM
same,potency estimated from few doses,PLK1,0.0682 µM
same,potency estimated from few doses,"SLK; compound concentrations: 100 nM and 1000 nM (sheet 'Samples'), CATDS: 0.14112272983739199",1.96 µM
same,potency estimated from few doses,STK10,1 µM
Cn1c(=O)c(Sc2ccccc2F)cc2cnc(NC3CCOCC3)nc21 [RO4944065-000],potency estimated from few doses,MAPK10; CATDS: 0.25998811221784501,0.524 µM
same,potency estimated from few doses,MAPK14; CATDS: 0.14533669978761299,1.58 µM
same,potency estimated from few doses,MAPK9,0.732 µM
same,potency estimated from few doses,MAPKAPK2,1.23 µM
same,potency estimated from few doses,NLK,1.84 µM
same,potency estimated from few doses,NQO1,1.69 µM
